Sampled rows, rich in hits. Any-hit rate of the full collection: about 8%.
KB-V1 MDR tox – KB-V1 MDR subline cytotoxicity. KB-V1 MDR cells viability, CellTiter-Glo, 72 h. Potency, µM (series often up to 46.1 µM), usual class: cytotoxic. actives 3.4% (n = 400,000). AID 1347076; further: on the % scale 0 is the no-effect control and ±100 the full control effect; nearly all actives have a fitted effect of over 60% in size
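Cells of the MDR subline KB-V1 are plated, dosed with compound at multiple concentrations, and incubated 72 h at 37 degrees C; CellTiter-Glo is then added and luminescence read after 10 min.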
HT1080NT lethal – kills 2HG-producing HT-1080-NT fibrosarcoma cells; HT-1080-NT fibrosarcoma viability, CellTiter-Glo ATP luminescence, 48 h; Potency, µM (highest dose often 46.1 µM), for the others: top-dose activity, negative = less viability, hits mostly cytotoxic; actives 1.6% (n = 360,000);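 further: NT is the 2HG producing partner of a matched IDH1 knockdown line; 0% = DMSO-treated cells and -100% = media-only wells without cells; nearly all actives have a fitted effect of over 55% in size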
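Read-out is CellTiter-Glo luminescence after 10 minutes at room temperature, following 48 hours' compound treatment of HT-1080-NT cells (750 cells/well, RPMI, 5% FBS, 37 degrees C).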
SW480 rereplic – induces DNA re-replication in SW480 colon adenocarcinoma cells; AID 624297; SW480 DNA re-replication, Hoechst DNA content imaging, 48 h; Potency, µM (series often up to 46.1 µM), for inactives: at the highest dose re-replication activation, usual class: activators; actives 1.8% (n = 340,000); further: % of control where 0% means no effect; nearly all actives have a fitted effect of over 55% in size
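Readout is total intensity of Hoechst-stained nuclei, excited at 405 nm and collected at 500-530 nm. Compound treatment lasted 48 hr at 37 C in 5% CO2 before staining.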
KB-3-1 cytotox – kills parental KB-3-1 adenocarcinoma cells; Potency, µM (titrated, usually from 46.1 µM), usual class: cytotoxic; actives 1.4% (n = 400,000); KB-3-1 viability, CellTiter-Glo ATP luminescence, 72 h; further: on the % scale 0 is the no-effect control and ±100 the full control effect; nearly all actives have a fitted effect of over 60% in size
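KB-3-1 cells, DMEM (no phenol red) + 10% FBS; compound by pin transfer, 72 h, 37 °C. Readout: CellTiter-Glo luminescence after 10 min. Data normalized, curve-fitted.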
MCF10A rereplic – DNA re-replication induction in MCF 10a cells; Potency, µM (series often up to 46.1 µM), for inactives: at the top dose activity, positive = re-replication, hits mostly activators; AID 624296; actives 2.9% (n = 350,000); MCF 10A DNA re-replication, Hoechst nuclear intensity, 48 h; further: % of control where 0% means no effect; nearly all actives have a fitted effect of over 50% in size
HT1080 IDH1KD tx – toxicity to HT-1080 IDH1 knockdown cells (counter line); actives 2% (n = 360,000); AID 686971; Potency, µM (titrated, usually from 46.1 µM), for inactives: at the top dose activity, negative = toxicity, usual class: cytotoxic; HT-1080 IDH1 knockdown viability, ATP luminescence, 48 h;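 further: 0% = DMSO wells and -100% = cell-free medium wells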
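Knockdown cells (IDH1KD HT-1080) received compounds 2 h after plating at 750 cells/well and were kept 48 h at 37 °C in 5% FBS RPMI. A CellTiter-Glo luminescence read gave % activity for curve fitting.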
* hit, by the source's call; i = inactive; ? = inconclusive; / = not tested or not shown; [ ] = dose if it differs, or a comment. The call rests on the fitted dose curve; in most records, active means well fitted curve in the direction sought with a large enough effect; inconclusive means small, poorly fitted or top-dose-only effect, or another doubt; inactive means no such curve, though single readings can be large; an effect the other way counts as inactive or inconclusive. Potency means the concentration at half of the fitted maximal effect.

SMILES | KB-V1 MDR tox | HT1080NT lethal | SW480 rereplic | KB-3-1 cytotox | MCF10A rereplic | HT1080 IDH1KD tx
CCc1ccc(S(=O)(=O)c2cnc3ccc(OC)cc3c2N2CCCC(C)C2)cc1 (stereo not drawn) | ? | / | / | i | / | /
Clc1ccccc1-c1nc2ccccc2c2nc3ccccc3n12 | 4.1µM* | 6% | -8% | ? | 10% | 0%
O=C(Nc1ccccc1OCc1ccccc1)c1ccccc1Br | ? | 0% | ? | i | 0.58µM* | -4%
Cc1cc(NC(=O)c2ccc(F)cc2F)n(-c2nc3ccccc3[nH]2)n1 | i | 3% | 1% | i | ? | 9%
COCc1cc(C)nc(SCC(=O)Nc2cccc(C)c2C)c1C#N | i | 8% | -10% | i | -8% | 7%
O=C(CCS(=O)(=O)Cc1ccccc1)Nc1nncs1 | i | -14% | 21µM* | i | ? | 0%
Cc1ccc(Cn2c(C(C)Nc3nc(-c4ccc(Cl)c([N+](=O)[O-])c4)cs3)nc3cc(C(F)(F)F)ccc32)cc1 (stereo not drawn) | i | -4% | 0.92µM* | i | -31% | -4%
Cc1cc(S(=O)(=O)N2CCN(c3c(C)cccc3C)CC2)ccc1F | ? | ? | -2% | i | 9% | ?
Cc1ccc(-c2cn(-c3ccccc3)c(SCC(=O)NC3CCS(=O)(=O)C3)n2)cc1C (stereo not drawn) | 3.7µM* | 3% | 2% | i | 15% | 3%
CCc1nc2ccc(C(=O)N(C)CC(=O)Nc3ccc(Cl)c(C(F)(F)F)c3)cc2nc1CC | i | ? | -7% | i | ? | 21µM*
O=C(/C=C\c1cccs1)c1c(O)ccc2ccc(=O)oc12 | i | ? | 5% | ? | 21µM* | 23µM*
CCc1ccc(OCC(=O)Nc2ncn[nH]2)c(Br)c1 | i | / | / | i | / | /
CC(=O)c1cccc(Nc2cc(C)nc3ccc(C)cc23)c1 | ? | 18µM* | 3%[9.22 µM] | ? | -31% | ?
CCCOc1ccc(C2c3c(-c4ccccc4O)n[nH]c3C(=O)N2Cc2ccncc2)cc1OCC (stereo not drawn) | i | / | / | i | / | /
CCC(C)c1ccccc1NC(=O)COC(=O)c1ccc(N2CCCC2)c([N+](=O)[O-])c1 (stereo not drawn) | i | 1% | -4% | 0.0023µM* | 5% | -2%
COc1ccccc1C(=O)Nc1nc2ccccc2[nH]1 | 4.1µM* | 1.5µM* | 5% | 2.3µM* | -3% | 1.3µM*
CCn1c(C)nc2cc(C(=O)N/N=C(\C)c3ccc(OC)cc3O)ccc21 | ? | ? | 7% | i | -14% | 15µM*
CN(CC1CCCO1)S(=O)(=O)c1ccc(C(=O)Nc2ccc3c(c2)OCO3)cc1 (stereo not drawn) | i | 4% | 1% | i | 0% | 6%
CC(C)c1ccc(S(=O)(=O)Nc2cc3c(cc2NCc2ccccc2)n(C)c(=O)n3C)cc1 | ? | / | / | 23µM* | / | /
CC1CCCC(NC(=O)CC2Nc3ccccc3NC2=O)C1C (stereo not drawn) | 16µM* | -3% | -55% | i | 6% | 0%
COc1cccc(CNC(=O)c2cc(C)nc3c2c(C)nn3-c2cccc(F)c2)c1 | i | / | / | i | / | /
Cc1onc(-c2ccccc2)c1C(=O)N/N=C/C(Br)=C/c1ccccc1 | 15µM* | 2% | 0.23µM* | ? | ? | -16%
Cc1cccc(Nc2ncnc3c2cnn3Cc2ccccc2)c1 | i | -1% | -2% | i | 2% | -9%
O=C(CSc1c2c(nc3cc(Cl)ccc13)CCCC2)NCCCN1CCOCC1 | i | ? | ? | i | 23µM* | ?
CC1(C)CC(=O)CC2(C1)NCC(c1ccccc1)c1c2[nH]c2ccccc12 (stereo not drawn) | i | -5% | -21% | i | 3% | -20%
SMILES | KB-V1 MDR tox | HT1080NT lethal | SW480 rereplic | KB-3-1 cytotox | MCF10A rereplic | HT1080 IDH1KD tx
COC(=O)CCSc1nc2sc3c(c2c(=O)n1Cc1ccccc1)CCC(C(C)(C)C)C3 (stereo not drawn) | i | / | / | i | / | /
Cc1ccccc1C(=O)N1CCc2ccccc2C1 | i | 2% | -1% | i | 16µM* | -4%
COC(=O)c1c(SC)nc2ccccc2c1OCc1ccccc1C | i | / | / | i | / | /
CCOc1ccc(N(CC)S(=O)(=O)N2CCCC(C(=O)Nc3ccc(OC)c(OC)c3)C2)cc1 (stereo not drawn) | i | / | / | i | / | /
O=C1CC(c2ccccc2)CC2=C1C=Nc1ccccc1N2 (stereo not drawn) | ? | ? | 15µM* | ? | 18µM* | ?
COc1ccc(N2CCN(C(=O)CCn3cnc4onc(-c5ccc(F)cc5)c4c3=O)CC2)cc1 | i | / | / | i | / | /
O=C(Cc1ccc(-c2ccccc2)cc1)NCc1ccccc1 | 0.29µM* | ? | 1.3µM* | 0.082µM* | 0.12µM* | ?
CC(=O)c1cccc(NC(=O)c2ccc3c(c2)N(Cc2ccc(C)cc2)CCS3)c1 | i | / | / | i | / | /
Cc1cccnc1C(NC(=O)C1CCN(Cc2cn(C)c3ccccc23)CC1)c1ccc(Cl)cc1 (stereo not drawn) | ? | 12µM* | / | ? | / | ?
CC[C@@]1(c2ccccc2OC)ON(c2ccccc2C(F)(F)F)C1=O | ? | -27% | ? | ? | ? | ?
CCCn1ccc2c(OCC(=O)NCc3ccccc3Cl)cccc2c1=O | i | / | / | i | / | /
COC(=O)c1cc(NC(=O)c2ccc3c(c2)N(Cc2cccc(Cl)c2)C(=O)c2ccccc2S3=O)cc(C(=O)OC)c1 (stereo not drawn) | i | / | / | i | / | /
Cc1cc(C)cc(OCC(=O)Nc2cccc(-c3nnc(-c4ccco4)o3)c2)c1 | 15µM* | -2% | -2% | i | -2% | 10%
COc1cc(/C=N/NC(=O)c2cc(-c3cccc(Br)c3)nc3ccccc23)cc(OC)c1O | ? | ? | 12% | ? | ? | 12µM*
